Experimental data: ChEMBL document CHEMBL1961873, “Compounds: GSK PKIS; Assays: Nanosyn kinase panel” (2012)

Key:
[1] = target: Protein kinase C gamma type (Homo sapiens) (UniProt P05129); conditions: at 1 µM;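 also: each value is an averaged percent inhibition of the enzyme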
[2] = target: T1, Protein kinase C iota type (Homo sapiens) (UniProt P41743); conditions: at 0.1 µM
T1 sequence (whole entry): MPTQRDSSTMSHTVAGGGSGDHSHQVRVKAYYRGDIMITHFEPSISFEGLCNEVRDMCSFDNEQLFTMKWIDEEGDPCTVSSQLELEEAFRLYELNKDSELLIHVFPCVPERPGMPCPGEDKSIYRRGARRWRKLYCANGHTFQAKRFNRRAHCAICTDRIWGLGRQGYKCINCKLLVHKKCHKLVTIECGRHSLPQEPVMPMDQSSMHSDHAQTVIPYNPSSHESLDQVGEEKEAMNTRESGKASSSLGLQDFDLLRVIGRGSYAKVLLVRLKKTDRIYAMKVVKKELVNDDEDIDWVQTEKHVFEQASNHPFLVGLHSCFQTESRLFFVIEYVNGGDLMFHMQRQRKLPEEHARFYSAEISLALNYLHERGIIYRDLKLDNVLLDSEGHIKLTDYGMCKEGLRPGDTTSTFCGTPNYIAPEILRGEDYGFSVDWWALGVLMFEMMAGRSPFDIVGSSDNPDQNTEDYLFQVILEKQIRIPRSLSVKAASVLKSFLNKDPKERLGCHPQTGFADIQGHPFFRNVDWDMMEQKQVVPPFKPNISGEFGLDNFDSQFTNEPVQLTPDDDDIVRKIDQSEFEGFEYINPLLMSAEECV

[3] = target: T1, Protein kinase C iota type (Homo sapiens); conditions: at 1 µM
[4] = target: Protein kinase C theta type (Homo sapiens) (UniProt Q04759); conditions: at 0.1 µM
Chain of Protein kinase C theta type (Homo sapiens) (Q04759 whole entry, looked up): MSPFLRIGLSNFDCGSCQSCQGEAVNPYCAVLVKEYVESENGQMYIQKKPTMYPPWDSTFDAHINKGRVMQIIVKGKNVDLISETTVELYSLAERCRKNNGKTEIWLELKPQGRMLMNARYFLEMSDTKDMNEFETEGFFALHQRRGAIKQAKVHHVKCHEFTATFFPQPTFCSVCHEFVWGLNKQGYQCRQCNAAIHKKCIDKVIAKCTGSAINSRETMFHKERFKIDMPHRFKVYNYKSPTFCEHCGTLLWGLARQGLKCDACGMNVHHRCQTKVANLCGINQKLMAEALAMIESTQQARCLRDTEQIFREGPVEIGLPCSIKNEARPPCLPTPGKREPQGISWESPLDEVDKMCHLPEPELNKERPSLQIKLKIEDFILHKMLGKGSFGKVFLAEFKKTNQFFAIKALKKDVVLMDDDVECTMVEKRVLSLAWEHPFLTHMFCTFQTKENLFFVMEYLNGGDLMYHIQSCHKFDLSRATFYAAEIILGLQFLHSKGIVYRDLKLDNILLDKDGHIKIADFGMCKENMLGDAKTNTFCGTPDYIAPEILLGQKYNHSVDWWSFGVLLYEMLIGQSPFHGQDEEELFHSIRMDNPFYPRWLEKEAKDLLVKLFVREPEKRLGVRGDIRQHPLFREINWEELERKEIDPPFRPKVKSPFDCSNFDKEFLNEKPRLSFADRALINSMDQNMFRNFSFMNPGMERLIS

[5] = target: Protein kinase C theta type (Homo sapiens) (UniProt Q04759); conditions: at 1 µM
[6] = target: Protein kinase C beta type (Homo sapiens) (UniProt P05771); conditions: at 0.1 µM
Chain of Protein kinase C beta type (Homo sapiens) (P05771 2-671 limits assumed): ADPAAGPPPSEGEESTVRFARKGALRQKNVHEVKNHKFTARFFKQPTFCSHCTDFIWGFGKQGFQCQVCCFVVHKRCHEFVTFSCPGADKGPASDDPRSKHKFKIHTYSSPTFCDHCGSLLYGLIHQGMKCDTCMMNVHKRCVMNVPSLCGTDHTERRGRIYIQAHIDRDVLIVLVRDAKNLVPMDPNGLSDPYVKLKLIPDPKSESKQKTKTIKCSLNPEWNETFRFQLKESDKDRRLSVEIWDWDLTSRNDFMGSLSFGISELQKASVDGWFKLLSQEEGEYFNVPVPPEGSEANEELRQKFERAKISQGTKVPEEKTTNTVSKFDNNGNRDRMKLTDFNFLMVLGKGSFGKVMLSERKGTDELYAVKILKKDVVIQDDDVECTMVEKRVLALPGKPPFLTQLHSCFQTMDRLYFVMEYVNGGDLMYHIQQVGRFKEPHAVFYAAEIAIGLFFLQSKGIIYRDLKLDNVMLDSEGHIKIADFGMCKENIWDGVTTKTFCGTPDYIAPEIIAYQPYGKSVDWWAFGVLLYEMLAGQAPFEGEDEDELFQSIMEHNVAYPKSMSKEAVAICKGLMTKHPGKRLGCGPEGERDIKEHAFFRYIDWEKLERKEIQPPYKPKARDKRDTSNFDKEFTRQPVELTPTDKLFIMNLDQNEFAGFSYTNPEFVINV

[7] = target: Protein kinase C beta type (Homo sapiens) (UniProt P05771); conditions: at 1 µM
[8] = target: T2, Serine/threonine-protein kinase D1 (Homo sapiens) (UniProt Q15139); conditions: at 0.1 µM
T2 sequence (whole entry): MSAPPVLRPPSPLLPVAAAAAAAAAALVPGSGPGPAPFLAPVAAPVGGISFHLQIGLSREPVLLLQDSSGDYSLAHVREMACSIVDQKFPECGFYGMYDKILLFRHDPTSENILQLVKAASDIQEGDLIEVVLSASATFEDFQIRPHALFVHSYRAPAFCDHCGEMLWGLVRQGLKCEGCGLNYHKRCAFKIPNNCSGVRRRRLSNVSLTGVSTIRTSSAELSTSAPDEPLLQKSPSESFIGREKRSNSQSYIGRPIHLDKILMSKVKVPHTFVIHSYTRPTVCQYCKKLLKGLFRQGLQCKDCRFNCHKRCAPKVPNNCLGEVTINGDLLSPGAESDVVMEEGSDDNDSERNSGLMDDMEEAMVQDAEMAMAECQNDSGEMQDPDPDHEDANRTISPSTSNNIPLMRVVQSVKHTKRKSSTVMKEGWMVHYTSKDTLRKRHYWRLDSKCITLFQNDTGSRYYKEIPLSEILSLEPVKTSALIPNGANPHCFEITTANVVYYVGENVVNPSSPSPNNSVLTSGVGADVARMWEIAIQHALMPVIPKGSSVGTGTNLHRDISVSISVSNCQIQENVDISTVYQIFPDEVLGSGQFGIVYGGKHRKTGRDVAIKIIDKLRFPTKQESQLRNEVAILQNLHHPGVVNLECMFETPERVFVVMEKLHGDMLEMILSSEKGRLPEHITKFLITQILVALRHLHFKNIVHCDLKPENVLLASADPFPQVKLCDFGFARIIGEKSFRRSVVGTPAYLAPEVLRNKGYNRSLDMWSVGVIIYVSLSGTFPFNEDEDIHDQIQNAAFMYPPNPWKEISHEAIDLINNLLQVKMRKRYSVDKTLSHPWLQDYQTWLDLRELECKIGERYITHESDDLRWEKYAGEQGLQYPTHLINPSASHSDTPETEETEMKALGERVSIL

[9] = target: T2, Serine/threonine-protein kinase D1 (Homo sapiens); conditions: at 1 µM
[10] = target: T3, Serine/threonine-protein kinase D2 (Homo sapiens) (UniProt Q9BZL6); conditions: at 0.1 µM
T3 sequence (whole entry): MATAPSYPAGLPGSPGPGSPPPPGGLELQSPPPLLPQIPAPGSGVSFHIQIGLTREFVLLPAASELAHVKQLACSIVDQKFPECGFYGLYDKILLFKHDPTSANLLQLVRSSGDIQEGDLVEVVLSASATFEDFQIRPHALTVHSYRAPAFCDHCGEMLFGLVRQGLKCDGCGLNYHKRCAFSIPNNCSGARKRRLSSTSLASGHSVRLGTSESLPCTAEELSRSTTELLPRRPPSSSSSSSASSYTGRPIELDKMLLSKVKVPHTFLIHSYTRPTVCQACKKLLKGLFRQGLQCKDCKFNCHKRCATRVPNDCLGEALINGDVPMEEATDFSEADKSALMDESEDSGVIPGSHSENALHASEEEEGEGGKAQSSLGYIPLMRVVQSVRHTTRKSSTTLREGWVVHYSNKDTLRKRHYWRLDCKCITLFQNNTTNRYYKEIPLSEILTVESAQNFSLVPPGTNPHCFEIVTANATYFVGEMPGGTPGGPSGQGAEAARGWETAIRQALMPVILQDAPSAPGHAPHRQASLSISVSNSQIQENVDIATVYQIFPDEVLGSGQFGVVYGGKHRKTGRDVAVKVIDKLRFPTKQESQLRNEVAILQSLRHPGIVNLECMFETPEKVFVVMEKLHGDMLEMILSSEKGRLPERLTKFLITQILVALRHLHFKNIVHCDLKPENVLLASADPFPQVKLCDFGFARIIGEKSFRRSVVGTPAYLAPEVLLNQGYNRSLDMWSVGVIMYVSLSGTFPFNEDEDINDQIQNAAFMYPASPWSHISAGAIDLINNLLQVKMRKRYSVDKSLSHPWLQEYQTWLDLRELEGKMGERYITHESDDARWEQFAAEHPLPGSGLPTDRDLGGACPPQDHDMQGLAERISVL

[11] = target: T3, Serine/threonine-protein kinase D2 (Homo sapiens); conditions: at 1 µM
[12] = target: T4, Serine/threonine-protein kinase D3 (Homo sapiens) (UniProt O94806); conditions: at 0.1 µM
T4 sequence (whole entry): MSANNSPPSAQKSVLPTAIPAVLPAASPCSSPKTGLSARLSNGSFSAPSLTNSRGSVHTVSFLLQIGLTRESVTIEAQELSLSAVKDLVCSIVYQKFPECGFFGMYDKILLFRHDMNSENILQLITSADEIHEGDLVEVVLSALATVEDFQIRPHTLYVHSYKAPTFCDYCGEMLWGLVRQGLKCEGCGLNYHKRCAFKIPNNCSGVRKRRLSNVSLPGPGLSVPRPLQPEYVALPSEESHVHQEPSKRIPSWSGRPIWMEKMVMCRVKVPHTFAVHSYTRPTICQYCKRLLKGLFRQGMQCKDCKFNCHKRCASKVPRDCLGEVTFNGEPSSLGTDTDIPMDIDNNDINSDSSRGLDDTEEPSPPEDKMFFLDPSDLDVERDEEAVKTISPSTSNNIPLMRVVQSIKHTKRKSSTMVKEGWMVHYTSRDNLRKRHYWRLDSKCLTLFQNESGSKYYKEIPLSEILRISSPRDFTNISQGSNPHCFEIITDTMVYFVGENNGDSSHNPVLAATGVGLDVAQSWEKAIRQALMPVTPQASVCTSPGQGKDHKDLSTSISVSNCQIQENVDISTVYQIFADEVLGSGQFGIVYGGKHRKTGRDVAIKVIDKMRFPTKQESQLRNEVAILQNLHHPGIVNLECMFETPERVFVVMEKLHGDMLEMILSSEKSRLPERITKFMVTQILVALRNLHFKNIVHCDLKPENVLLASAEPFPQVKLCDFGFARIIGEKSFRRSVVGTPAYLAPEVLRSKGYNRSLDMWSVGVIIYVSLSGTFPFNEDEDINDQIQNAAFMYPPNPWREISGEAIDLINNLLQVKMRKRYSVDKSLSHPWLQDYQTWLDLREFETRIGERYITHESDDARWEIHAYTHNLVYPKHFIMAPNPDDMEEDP

[13] = target: T4, Serine/threonine-protein kinase D3 (Homo sapiens); conditions: at 1 µM
[14] = target: T5, cGMP-dependent protein kinase 1 (Homo sapiens) (UniProt Q13976); conditions: at 0.1 µM
T5 sequence (whole entry): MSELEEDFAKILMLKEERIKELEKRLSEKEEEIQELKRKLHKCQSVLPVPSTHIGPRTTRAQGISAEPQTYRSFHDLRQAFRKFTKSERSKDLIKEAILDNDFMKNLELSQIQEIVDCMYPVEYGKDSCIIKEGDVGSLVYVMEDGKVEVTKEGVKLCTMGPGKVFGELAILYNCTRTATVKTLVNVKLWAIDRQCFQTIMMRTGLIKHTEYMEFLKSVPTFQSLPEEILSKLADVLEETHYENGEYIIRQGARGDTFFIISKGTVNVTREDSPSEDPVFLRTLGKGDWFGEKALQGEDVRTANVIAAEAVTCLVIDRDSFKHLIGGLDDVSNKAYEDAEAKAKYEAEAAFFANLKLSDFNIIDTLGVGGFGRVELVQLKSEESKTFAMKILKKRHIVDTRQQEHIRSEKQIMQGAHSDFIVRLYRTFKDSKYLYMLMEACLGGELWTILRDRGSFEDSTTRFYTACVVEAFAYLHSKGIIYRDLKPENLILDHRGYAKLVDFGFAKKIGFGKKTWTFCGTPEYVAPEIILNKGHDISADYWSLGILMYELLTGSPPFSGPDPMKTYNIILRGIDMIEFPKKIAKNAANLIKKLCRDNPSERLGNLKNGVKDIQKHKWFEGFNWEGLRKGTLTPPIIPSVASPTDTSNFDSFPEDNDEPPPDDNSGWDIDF

[15] = target: T5, cGMP-dependent protein kinase 1 (Homo sapiens); conditions: at 1 µM
[16] = target: T6, cGMP-dependent protein kinase 2 (Homo sapiens) (UniProt Q13237); conditions: at 0.1 µM
T6 sequence (whole entry): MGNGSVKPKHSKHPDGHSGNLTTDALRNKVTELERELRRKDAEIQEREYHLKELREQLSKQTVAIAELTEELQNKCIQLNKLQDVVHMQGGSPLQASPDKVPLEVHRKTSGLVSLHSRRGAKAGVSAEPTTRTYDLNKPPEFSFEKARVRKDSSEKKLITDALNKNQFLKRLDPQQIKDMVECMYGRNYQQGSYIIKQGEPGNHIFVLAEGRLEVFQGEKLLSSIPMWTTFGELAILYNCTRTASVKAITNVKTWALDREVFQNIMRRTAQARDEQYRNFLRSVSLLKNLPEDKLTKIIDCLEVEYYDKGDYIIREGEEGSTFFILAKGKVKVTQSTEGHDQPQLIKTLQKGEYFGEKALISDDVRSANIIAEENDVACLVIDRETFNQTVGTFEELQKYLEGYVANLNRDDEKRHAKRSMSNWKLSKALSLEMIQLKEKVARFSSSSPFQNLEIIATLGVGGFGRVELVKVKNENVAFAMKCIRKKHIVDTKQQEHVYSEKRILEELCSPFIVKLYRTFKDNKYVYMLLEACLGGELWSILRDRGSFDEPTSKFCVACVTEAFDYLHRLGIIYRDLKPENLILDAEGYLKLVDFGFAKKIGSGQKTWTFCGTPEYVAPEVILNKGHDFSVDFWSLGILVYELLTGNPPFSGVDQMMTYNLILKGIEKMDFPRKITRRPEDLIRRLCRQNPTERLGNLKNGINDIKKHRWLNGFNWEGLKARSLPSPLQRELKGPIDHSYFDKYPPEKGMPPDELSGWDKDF

[17] = target: T6, cGMP-dependent protein kinase 2 (Homo sapiens); conditions: at 1 µM
[18] = target: T7, cAMP-dependent protein kinase catalytic subunit PRKX (Homo sapiens) (UniProt P51817); conditions: at 0.1 µM
T7 sequence (whole entry): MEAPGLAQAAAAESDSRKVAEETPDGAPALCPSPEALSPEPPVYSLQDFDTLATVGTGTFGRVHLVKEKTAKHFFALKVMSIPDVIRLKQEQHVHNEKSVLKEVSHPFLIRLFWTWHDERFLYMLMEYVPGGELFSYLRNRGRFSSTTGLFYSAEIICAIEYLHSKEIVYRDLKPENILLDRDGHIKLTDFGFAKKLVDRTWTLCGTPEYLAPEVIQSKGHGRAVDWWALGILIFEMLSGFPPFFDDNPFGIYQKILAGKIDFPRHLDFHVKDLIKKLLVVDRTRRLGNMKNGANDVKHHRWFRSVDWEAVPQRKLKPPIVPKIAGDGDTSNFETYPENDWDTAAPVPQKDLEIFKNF

[19] = target: T7, cAMP-dependent protein kinase catalytic subunit PRKX (Homo sapiens); conditions: at 1 µM
[20] = target: Rho-associated protein kinase 1 (Homo sapiens) (UniProt Q13464); conditions: at 0.1 µM;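 also: values are mean percent inhibition of ROCK1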
Chain of Rho-associated protein kinase 1 (Homo sapiens) (Q13464 2-1354 limits assumed): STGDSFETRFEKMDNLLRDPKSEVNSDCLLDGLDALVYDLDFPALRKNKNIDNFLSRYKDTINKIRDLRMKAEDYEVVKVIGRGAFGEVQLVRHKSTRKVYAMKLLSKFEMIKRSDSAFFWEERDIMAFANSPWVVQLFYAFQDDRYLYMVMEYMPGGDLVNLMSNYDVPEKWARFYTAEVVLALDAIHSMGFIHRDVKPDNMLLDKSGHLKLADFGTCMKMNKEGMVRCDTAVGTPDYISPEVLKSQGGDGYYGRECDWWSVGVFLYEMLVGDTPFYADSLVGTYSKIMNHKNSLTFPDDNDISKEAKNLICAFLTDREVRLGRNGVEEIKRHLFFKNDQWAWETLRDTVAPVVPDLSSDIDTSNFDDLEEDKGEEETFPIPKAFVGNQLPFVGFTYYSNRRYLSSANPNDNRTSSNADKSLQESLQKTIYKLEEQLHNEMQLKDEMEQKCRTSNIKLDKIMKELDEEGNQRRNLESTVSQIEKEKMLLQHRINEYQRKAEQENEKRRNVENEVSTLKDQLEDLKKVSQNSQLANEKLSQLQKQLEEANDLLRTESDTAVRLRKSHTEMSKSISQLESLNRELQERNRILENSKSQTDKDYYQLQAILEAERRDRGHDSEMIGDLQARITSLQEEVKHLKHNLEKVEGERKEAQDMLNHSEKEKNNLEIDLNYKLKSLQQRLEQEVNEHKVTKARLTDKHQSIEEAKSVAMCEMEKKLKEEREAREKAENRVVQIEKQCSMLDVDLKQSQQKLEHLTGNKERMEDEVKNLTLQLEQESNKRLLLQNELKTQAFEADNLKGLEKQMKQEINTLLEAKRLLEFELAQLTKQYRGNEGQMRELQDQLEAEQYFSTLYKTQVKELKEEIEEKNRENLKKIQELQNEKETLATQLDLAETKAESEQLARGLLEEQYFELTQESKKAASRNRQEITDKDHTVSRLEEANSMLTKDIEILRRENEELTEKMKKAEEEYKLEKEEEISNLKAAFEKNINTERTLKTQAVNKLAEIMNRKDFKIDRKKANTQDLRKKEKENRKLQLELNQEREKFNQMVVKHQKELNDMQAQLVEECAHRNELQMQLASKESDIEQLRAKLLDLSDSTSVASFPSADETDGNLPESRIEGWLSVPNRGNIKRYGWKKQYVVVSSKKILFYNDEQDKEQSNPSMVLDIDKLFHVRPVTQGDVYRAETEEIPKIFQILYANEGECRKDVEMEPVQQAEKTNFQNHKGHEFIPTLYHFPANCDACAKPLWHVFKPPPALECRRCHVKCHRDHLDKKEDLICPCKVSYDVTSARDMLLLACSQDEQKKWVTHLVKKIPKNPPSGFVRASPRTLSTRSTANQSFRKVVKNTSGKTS

| SMILES | inhibition [1] [%] | inhibition [2] [%] | inhibition [3] [%] | inhibition [4] [%] | inhibition [5] [%] | inhibition [6] [%] | inhibition [7] [%] | inhibition [8] [%] | inhibition [9] [%] | inhibition [10] [%] | inhibition [11] [%] | inhibition [12] [%] | inhibition [13] [%] | inhibition [14] [%] | inhibition [15] [%] | inhibition [16] [%] | inhibition [17] [%] | inhibition [18] [%] | inhibition [19] [%] | inhibition [20] [%] |
| --- | --- | --- | --- | --- | --- | --- | --- | --- | --- | --- | --- | --- | --- | --- | --- | --- | --- | --- | --- | --- |
| Cc1ccc(C(=O)NC2CC2)cc1-c1ccc2[nH]ncc2c1 | 0.02 | -1.83 | -1.13 | -1.64 | 0.05 | -0.94 | -0.69 | -4.08 | -2.68 | -2.91 | 0.22 | -3.35 | -2.14 | -1.78 | 1.62 | -1.53 | -0.47 | -1.3 | -0.54 | -0.64 |
| Cc1ccc2c(-c3ccnc(Nc4cccc(C(F)(F)F)c4)n3)c(-c3ccccc3)nn2n1 | 5.36 | 1.34 | 1.37 | 2.13 | 3.7 | 1.37 | 5 | 7.68 | 39.8 | 12.8 | 56.8 | 11.6 | 51.5 | 3.11 | 5.07 | 3.26 | 4.35 | 2.65 | 2.54 | 3.08 |
| [O-][S+]1CCN(Cc2ccc(-c3ccc4ncnc(Nc5ccc(OCc6ccccc6)c(Cl)c5)c4c3)o2)CC1 | 3.28 | 1.72 | 1.88 | 1.06 | 1.03 | 0.97 | 2.88 | 1.74 | 2.75 | 1.16 | 1.77 | 1.61 | 2.2 | 1.79 | 0.53 | 0.97 | 2.95 | 1.3 | 1.17 | 0.9 |
